Screening data as filed in PubChem.
PTAP TSG101 blk: qHTS Assay for Iinhibitors of HIV-1 Budding by Blocking the Interaction of PTAP/TSG101; Fluorescence polarization, FITC-PTAP peptide / Tsg101 binding; Potency, µM (series often up to 115 µM), for the others: at the highest dose activity change, negative = inhibition, usual class: inhibitors; 340,000 tested, under 10 active; AID 493005, 2010; active = well fitted inhibition curve with a large enough effect in the main read-out, with a control signal flat, not every such curve was filed as active; inconclusive = small, poorly fitted or top-dose-only effect, or effect the other way, or a change in a side signal; inactive = no such curve, though single readings can be large or run the other way; note: potency is the fitted concentration of half-maximal effect; % of control where 0% means no effect
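Tsg101 binding domain (10 uM final) was mixed with compound and a FITC-labeled PTAP peptide (50 nM final) in HEPES pH 7.5 buffer with NaCl, Tween 20, EDTA and TCEP; fluorescence polarization was read after 20 min at r.t.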
Vif-A3F inh: qHTS for Inhibitors of Vif-A3F Interactions: qHTS; Potency, µM (titrated, usually from 46.1 µM), for the others: top-dose activity, negative = active; 390,000 compounds, 0.2% hits; HeLa A3F-eYFP + Vif (tagged APOBEC3F with the HIV-1 protein that degrades it), YFP fluorescence increase; note: potency is the fitted concentration of half-maximal effect; % of control where 0% means no effect; nearly all actives have a fitted effect of over 65% in size
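HeLa cells stably expressing Vif plus C-terminally eYFP-tagged A3F were seeded, incubated overnight at 37 deg C, dosed with compound, incubated overnight again at 37 deg C. Yellow fluorescence (Ex 488/Em 500-530) reported blocked Vif-mediated A3F-eYFP degradation.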
pAkt inh: HTS Assay for Inhibitors of Akt Phophorylation: Primary Screen | Neuro2A IGF-stimulated pAkt S473 HTRF, 20 min; hits give low values | activity change, % for hits at 50 µM | 360,000 compounds, 0.32% hits | AID 651550, 2012; in the data active = activity change below about -80%; inconclusive = mostly about -51% to -80%; note: % is set by controls: 0 for no effect and ±100 for the full control effect
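Neuro2A cells in DMEM with 0.5% FBS, overnight at 37 deg C, given compound at single 50 µM final, then IGF (6 nM final) for 20 min at 37 deg C. Lysed; phospho-Akt Ser473 by HTRF after 24 h, 665/615 ratio.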
Vif-APOBEC3G blk: qHTS for Inhibitors of Vif-A3G Interactions: qHTS; DNA dC->dU-editing enzyme APOBEC-3G (Homo sapiens), Q9HC16; HeLa A3G-eYFP + Vif (tagged APOBEC3G with the HIV-1 protein that degrades it), YFP fluorescence, overnight; Potency, µM (top dose mostly 46.1 µM), without a hit: at the top dose activity, negative = active, hits mostly inhibitors; 410,000 compounds, 0.076% hits; note: potency is the fitted concentration of half-maximal effect; % is set by controls: 0 for no effect and ±100 for the full control effect; nearly all actives have a fitted effect of over 60% in size
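HeLa cells stably expressing Vif and C-terminally eYFP-tagged A3G, seeded overnight at 37 deg C, then exposed to compound by pintool overnight at 37 deg C. Rise in yellow fluorescence (Ex 488/Em 500-530, Acumen) marks blocked Vif-driven A3G degradation.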
12-LOX inh: Primary qHTS assay for inhibitors of human arachidonate 12S-lipoxygenase (ALOX12): Round 2; Polyunsaturated fatty acid lipoxygenase ALOX12 (Homo sapiens), P18054; purified 12hLO, xylenol orange hydroperoxide absorbance; Potency, µM (doses to about 108 µM), for the others: at the highest dose activity change, negative = inhibition, actives largely listed as inhibitors; 580,000 compounds, 1.1% hits; note: potency is the fitted concentration of half-maximal effect; % is set by controls: 0 for no effect and ±100 for the full control effect
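Hydroperoxide product was detected by ferrous iron/xylenol orange as the 573 to 405 nm absorbance ratio. Arachidonic acid at 40 uM (final) was turned over for 30 min at room temperature by 150 nM human 12hLO, pH 7.0 Hepes buffer, after 15 min compound preincubation.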
ASM inhibitor: Inhibitors of Secretory Acid Sphingomyelinase (S-ASM): qHTS; placental ASM, HMU-PC fluorogenic substrate, 60 min; Potency, µM (highest dose often 57.5 µM), without a hit: at the highest dose activity change, negative = inhibition, hits mostly inhibitors; 340,000 compounds, 0.006% hits; AID 504937, 2011; note: potency is the fitted concentration of half-maximal effect
Target sequence (P17405 47-631 limits assumed): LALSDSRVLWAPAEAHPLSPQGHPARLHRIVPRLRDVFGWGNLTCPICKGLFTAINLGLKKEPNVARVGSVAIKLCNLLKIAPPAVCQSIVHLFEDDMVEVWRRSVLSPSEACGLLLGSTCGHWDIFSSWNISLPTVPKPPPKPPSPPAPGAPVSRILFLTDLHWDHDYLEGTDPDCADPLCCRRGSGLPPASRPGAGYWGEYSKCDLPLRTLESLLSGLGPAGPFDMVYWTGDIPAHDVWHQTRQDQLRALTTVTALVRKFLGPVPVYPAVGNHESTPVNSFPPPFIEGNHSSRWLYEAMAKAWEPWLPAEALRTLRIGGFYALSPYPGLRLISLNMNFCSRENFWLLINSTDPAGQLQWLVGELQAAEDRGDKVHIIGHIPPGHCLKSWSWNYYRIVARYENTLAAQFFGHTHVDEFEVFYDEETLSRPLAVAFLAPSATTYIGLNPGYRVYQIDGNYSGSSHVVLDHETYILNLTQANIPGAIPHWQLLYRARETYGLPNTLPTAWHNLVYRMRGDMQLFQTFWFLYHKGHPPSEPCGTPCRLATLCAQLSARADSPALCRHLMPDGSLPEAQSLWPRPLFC
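qHTS format. ASM enzyme prepared from human placenta hydrolyses the fluorogenic substrate HMU-PC0 (9 uM final) over 60 min at 37 °C after a 10 min compound preincubation.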
* = called active by the depositor; i = inactive; ? = inconclusive; . = not tested or not shown; ! = repeats disagree; [ ] = remark or other dose. Shown are actives, neighbours in structure and some others; about 1.4% of the full set was active somewhere. Unless noted, calls come from the whole dose curve; as a rule, active = well fitted curve in the direction sought with a large enough effect; inconclusive = small, poorly fitted or top-dose-only effect, or another doubt; inactive = no such curve, though single readings can be large; an effect the other way counts as inactive or inconclusive.

SMILES	PTAP TSG101 blk	Vif-A3F inh	pAkt inh	Vif-APOBEC3G blk	12-LOX inh	ASM inhibitor
COc1ccc(NC(=S)N/N=C2\CC(C)(C)Oc3ccc(OC)cc32)cc1	-9%	-5%	i	1%	?	7%
Cc1ccc(N(Cc2cc3ccccc3[nH]c2=O)C(=O)c2ccco2)c(C)c1	-1%	0%	-112%*	-5%	5%	-4%
N#C/C(=C\c1c(Oc2ccc(F)cc2)nc2ccccn2c1=O)c1nc2ccccc2s1	.	-17%	.	4%	?	.
C[N+](C)(CCCCCCCCCC[N+](C)(C)C1CCCCC1)C1CCCCC1	.	.	.	.	16µM*	.
S=C(NCc1ccc(Cl)cc1)Nc1ccccc1	0%	-13%	i	-1%	?	-3%
CC(=O)C1=C(O)C(=O)N(c2cc(C(C)(C)C)on2)C1c1ccc(C(C)C)cc1 (stereo not drawn)	-12%	-7%	i	1%	.	15%
COCCN1CCN(Cc2ccc(C#N)cc2)CC1	.	.	.	.	-25%	.
CCC(=O)N1CCN(c2oc(/C=C/c3ccc(Cl)cc3)nc2C#N)CC1	.	.	.	.	-16%	.
Cc1cccc(NC(=S)NNC(=O)c2cccc([N+](=O)[O-])c2)c1	-4%	-17%	i	-3%	303%	2%
COc1ccc(/C=N/S(=O)(=O)c2cccs2)cc1	-6%	-1%	.	3%	2%	3%
CC(C)c1ccccc1NC(=S)NC(=O)C1CCCCC1	0%	?	i	5%	16µM*	-2%
COc1ccc(NC(=O)CN(C)C(=O)c2cc(-c3ccco3)nc3ccccc23)cc1	-5%	1%	i	-1%	?	.
CN(CC(=O)Nc1ccc(Cl)cc1)C(=O)COc1cccc(F)c1	.	.	.	.	40µM*	.
O=C(CSc1nnnn1C1CCCC1)Nc1ccc(F)cc1	-8%	-18%	-110%*	-4%	0%	0%
CCOC(=O)C1=C(C)NC(=S)NC1c1ccc(-c2ccc(Cl)cc2)o1 (stereo not drawn)	1%	-7%	i	-6%	32µM*	-11%
Cc1ccc(NC(=S)Nc2ccccc2)nc1	.	.	.	.	22µM*	.
COc1ccc(CCCC(=O)NC2CCCCC2C)c(C)c1 (stereo not drawn)	-1%	-3%	i	1%	8.9µM*	6%
COCCn1cc(C(=O)NCCc2cccc(Cl)c2Cl)ccc1=O	.	.	.	.	5%	.
N#CCN(CC#N)C(=O)Cc1cccs1	.	.	.	.	32µM*	.
Cc1ccc(OCC(=O)Nc2ccc3oc(-c4ccccc4)nc3c2)cc1C	.	.	.	.	18%	.
CCCCNc1c(-c2ccc(SC(C)CC)cc2)nc2cnccn12 (stereo not drawn)	-15%	10µM*	i	?	.	i
O=C(CN1CCCCC1)Nc1c(-c2ccccc2)c2cc(Br)ccc2[nH]c1=O	.	.	.	.	-7%	.
Cc1ccc(N2C(=O)C3C(C2=O)N2CCCN2C3c2ccccc2)cc1C (stereo not drawn)	0%	-5%	i	-10%	-12%	4%
Cc1ccc(C)n1C1C(=O)N(C)c2ccc(Cl)cc21 (stereo not drawn)	.	.	.	.	45µM*	.
Cc1c(C)n(-c2ccc(Cl)cc2)c2ncn(CC(=O)NC(C)c3ccccc3)c(=O)c12 (stereo not drawn)	.	.	.	.	25µM*	.
S=C(Nc1ccccn1)NC1CCCC1	-2%	-13%	i	0%	45µM*	-1%
Cc1ccc(N2CCN(C(=O)c3ccc(Nc4nc5ccccc5n5nnnc45)cc3)CC2)c(C)c1	.	3%	.	0%	-23%	.
C=C(C)COc1ccc2c(=O)c(Oc3ccccc3Br)c(C)oc2c1	.	.	.	.	-58%	.
COC(=O)C1CCN(c2nc3ccccc3nc2C(C#N)C(=O)NCc2ccccc2)CC1 (stereo not drawn)	.	.	.	.	-62%	.
